Test results: PubChem BioAssay AID1376 (SRMLSC, 2008)
“And” between values parts separate entries of the source, which are not always exact repeats. Equal values may be shown once. About 530 (0.24%) of roughly 220,000 compounds were called active. Cut-off read from the data, not from the text of the source: active = inhibition above about 13%; inconclusive = no clear call, values can overlap the other calls; inactive = below that. The full list was thinned out, with actives kept by preference. Entries with a potency or affinity are not part of this list.

The compounds below were run against Bifunctional protein GlmU (Mycobacterium tuberculosis (strain ATCC 25618 / H37Rv)) (UniProt P9WMN3) (assay: inhibition of mycobacterial GlmU enzyme – biochemical, glucosamine-1-phosphate acetyltransferase (AID 1376;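 note: 0% = complete reaction with vehicle and 100% = reaction without substrate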)). Conditions: M. tuberculosis GlmU acetyltransferase enzyme assay; stronger effect = higher value;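 tested at 30 µM in the primary screen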.
Bifunctional protein GlmU (Mycobacterium tuberculosis (strain ATCC 25618 / H37Rv)), sequence (P9WMN3 whole entry, looked up): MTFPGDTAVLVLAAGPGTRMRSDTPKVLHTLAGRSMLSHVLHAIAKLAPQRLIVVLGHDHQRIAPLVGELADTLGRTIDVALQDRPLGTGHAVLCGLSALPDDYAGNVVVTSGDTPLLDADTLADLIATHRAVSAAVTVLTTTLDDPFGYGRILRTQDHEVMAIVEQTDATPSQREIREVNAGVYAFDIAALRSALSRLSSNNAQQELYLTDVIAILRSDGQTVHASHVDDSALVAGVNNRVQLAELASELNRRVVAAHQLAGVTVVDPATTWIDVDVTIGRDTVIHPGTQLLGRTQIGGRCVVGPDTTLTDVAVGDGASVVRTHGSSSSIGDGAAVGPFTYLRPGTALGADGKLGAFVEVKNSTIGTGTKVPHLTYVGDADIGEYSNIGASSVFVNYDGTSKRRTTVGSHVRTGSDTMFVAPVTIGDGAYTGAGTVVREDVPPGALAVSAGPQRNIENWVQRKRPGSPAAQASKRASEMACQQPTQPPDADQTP
`COc1ccccc1OCc1ccc(C(=O)NCC2CCCO2)o1` (stereo not given) was tested, and the inhibition was 1.7% (inactive). `CCOc1ccccc1NC1=C(Cl)C(=O)N(c2ccccc2)C1=O` was tested, and the inhibition was 0.96% (inactive). In the case of `CC(=O)[C@@H]1[C@@H](C)N(Cc2ccccc2)C(=O)N[C@H]1c1cccc(C(F)(F)F)c1`, the inhibition is reported as 3.76% (inactive). With `O=C(O)c1ccc(-n2cccc2/C=C2/NC(=O)N(c3ccccc3)C2=O)cc1` the inhibition was 14.4% (active). For `N#CCCn1cc(C(=O)Nc2ccccc2Br)c(-c2cc3ccccc3o2)n1`, the inhibition was -0.21% (inactive). With `Cc1noc(NS(=O)(=O)c2ccc(N/C=C/C(=O)c3ccc(F)cc3)cc2)c1C` the inhibition was 3.6% (inactive). With `N#Cc1c(Nc2ccc(Cl)cc2)s[nH]c1=O` the inhibition was 4.63% (inactive). In the case of `C/C(=N\O)c1cc(Cl)cc(Cl)c1O`, the inhibition is reported as -5.49% (inactive). With `COCCNC(=O)c1cc2c(=O)n3cccc(C)c3nc2n1C` the inhibition was 3.57% (inactive). In the case of `Cc1cccc(N2C(=O)NC(=O)/C(=C/c3ccc(-c4ccc(C(=O)O)c(Cl)c4)o3)C2=O)c1`, the inhibition is reported as -1.08% (inactive). For `Cc1ccc2c(c1)C1C=CCC1C(C(=O)O)N2` (stereo not given), the inhibition was 28% (active). In the case of `COC(=O)N1CCN(CCc2ccccc2)CC1`, the inhibition is reported as 0.78% (inactive). In the case of `CC(/C=C/c1ccccc1)=N\NC(=O)c1ccncc1`, the inhibition is reported as 2.68% (inactive). For `Cc1ccc(S(=O)(=O)N(C)C)cc1NC(=S)NC(=O)C12CC3CC(CC(C3)C1)C2`, the inhibition was -3.56% (inactive). `N#C/C(=C\c1ccco1)c1nc2ccccc2s1` was tested, and the inhibition was 7.35% (inactive). `O=C(CCN1C(=O)c2ccccc2C1=O)NC(=S)Nc1ccccc1Cl` was tested, and the inhibition was -2.84% (inactive). With `CC1=NN(c2ccccc2)C(=O)/C1=C/c1c(O)n(-c2ccc(F)c(Cl)c2)[nH]c1=O` the inhibition was 13.6% (active). With `Cn1c(=O)c2c(SCC(=O)NCCc3ccccc3)nc(C3CC3)nc2n(C)c1=O` the inhibition was 1.2% (inactive). `Cc1ccc2c(c1Cl)NC(C(=O)O)C1CC(Sc3ccccc3[N+](=O)[O-])C(Cl)C21` (stereo not given) was tested, and the inhibition was 4.86% (inactive). For `Cc1ccccc1C(=O)NNC(=O)CSc1nnc(-c2ccncc2)n1-c1ccccc1`, the inhibition was -3.22% (inactive). `CCCCNC(=O)c1ccc(NC(C)=O)c(Cl)c1` was tested, and the inhibition was -5.13% (inactive). For `S=c1nc(C2CCCCC2)[nH]c2ccccc12`, the inhibition was -2.69% (inactive). For `CCn1c(CSc2nc3ccccc3s2)nnc1SCC(N)=O`, the inhibition was 1.32% (inactive). In the case of `CCC(C)(NC(=O)CNC(C)=O)C(=O)NC1CCCCC1` (stereo not given), the inhibition is reported as 17.3% (active). With `CCCCCC(=O)c1c(C)[nH]c(C(=O)OCC)c1C` the inhibition was 2.82% (inactive). `Cc1nn(-c2ccccc2)c(=S)c2ccccc12` was tested, and the inhibition was -0.11% (inactive). With `COc1ccc(-c2c3c(=O)n(C)c(=O)n(C)c3cn2-c2ccccc2)cc1` the inhibition was -0.39% (inactive). `S=C(NCCc1ccccn1)Nc1cccc(Cl)c1` was tested, and the inhibition was 2.84% (inactive). In the case of `Cc1ccc(NC(=O)CN2C(=O)NC3(CCc4ccccc43)C2=O)cc1Cl` (stereo not given), the inhibition is reported as 2.43% (inactive). `CCOC(=O)c1nnn(-c2nc(OC)nc(N3CCCCC3)n2)c1-c1ccccc1` was tested, and the inhibition was 1.53% (inactive). For `Cc1c(C(=O)O)sc2nc(CSc3nnc(-c4ccc(F)cc4)n3C)[nH]c(=O)c12`, the inhibition was -3.36% (inactive). For `COc1cccc(C2=NOC(C(=O)Nc3cc(OC)c(OC)c(OC)c3)C2)c1` (stereo not given), the inhibition was -0.12% (inactive). `C=CCn1c(COc2ccccc2)nnc1SCC(=O)Nc1ccc(S(N)(=O)=O)cc1` was tested, and the inhibition was 0.44% (inactive). For `O=C(CN1N=C(c2ccccc2)CCC1=O)NCCN1CCc2ccccc2C1`, the inhibition was -1.06% (inactive). `O=C(O)c1cccc(NC(CNS(=O)(=O)c2ccc(Cl)cc2)c2ccccc2)c1` (stereo not given) was tested, and the inhibition was 3.6% (inactive). `CC(=O)Nc1ccc(Nc2nc(C)c([N+](=O)[O-])c(Nc3ccc(NC(C)=O)cc3)n2)cc1` was tested, and the inhibition was -3.57% (inactive). `O=c1oc2ccccc2c(Nc2ccc(O)cc2)c1[N+](=O)[O-]` was tested, and the inhibition was 13.3% (active). In the case of `Cc1nnc(SCc2nc3sc(C(=O)O)c(C)c3c(=O)[nH]2)s1`, the inhibition is reported as 6.77% (inactive). With `CCCS(=O)(=O)Nc1cccc(-c2nc3cccnc3s2)c1` the inhibition was 3.55% (inactive). With `CC12CCC(C(=O)NCc3ccccc3Cl)(OC1=O)C2(C)C` (stereo not given) the inhibition was 0.28% (inactive). For `CNC(=O)c1nnsc1S(=O)(=O)c1ccc(Cl)cc1`, the inhibition was 11.5% (inactive). With `CCOc1ccccc1Cn1c(=O)sc2ccccc21` the inhibition was -0.39% (inactive). For `O=C(Nc1ccc(N2CCOCC2)cc1)Nc1ccc2nc(-c3ccco3)c(-c3ccco3)nc2c1`, the inhibition was -3.2% (inactive). In the case of `NS(=O)(=O)c1ccc(CNC(=O)NC2(c3ccccc3)CC2)cc1`, the inhibition is reported as -5.17% (inactive). `COc1ccc(N2C(=O)CC(C3CCCO3)C2=O)cc1` (stereo not given) was tested, and the inhibition was 6.39% (inactive). With `Cc1ccc(-n2ncc3c(=O)n(-c4ccc(C)c(C)c4)c(C)nc32)cc1` the inhibition was 48.2% (active). With `CCOC(=O)c1[nH]c(=O)[nH]c1CN(Cc1ccco1)Cc1[nH]c(=O)[nH]c1C(=O)OCC` the inhibition was 2.03% (inactive). With `CSc1nccc(Oc2cncc(Cl)c2)n1` the inhibition was 2.56% (inactive). In the case of `Cn1c(-c2ccc(Br)cc2)cnc1NCc1cccnc1`, the inhibition is reported as -2.36% (inactive). In the case of `Cc1c(C(=O)O)cccc1-c1ccc(/C=C2/NC(=O)N(c3ccccc3)C2=O)o1`, the inhibition is reported as -0.48% (inactive). With `O=C1CCCC(O)=C1N=Nc1ccc(C(=O)O)cc1` the inhibition was 13.3% (active). For `Cc1oc2cc(O)ccc2c(=O)c1-c1cnn(-c2ccccc2)c1`, the inhibition was 1.72% (inactive). `COc1ccccc1NS(=O)(=O)c1cc(NC(=O)c2sccc2C)ccc1N1CCCC1` was tested, and the inhibition was 0.4% (inactive). In the case of `Cc1cc(C(=O)CS(=O)(=O)c2ccccc2)cc(C)c1OC(=O)N(C)C`, the inhibition is reported as 0.59% (inactive). `O=C1S/C(=C\C=C\c2ccco2)C(=O)N1c1ccccc1` was tested, and the inhibition was 6.89% (inactive). In the case of `O=S(=O)(c1ccc(-c2nc3ccccc3s2)cc1)N1CCCC1`, the inhibition is reported as 2.5% (inactive). In the case of `Cc1cc(C)c(OCCN2C(=O)NC(C)(C)C2=O)c(Cl)c1`, the inhibition is reported as 14.1% (active). For `CCOC(=O)CNC(=O)CSc1nc(N)cc(N)n1`, the inhibition was 1.79% (inactive). In the case of `Cc1cccc(C)c1N1CCN(C(=O)N2CCOCC2)CC1`, the inhibition is reported as 1.63% (inactive). In the case of `O=[N+]([O-])c1cccnc1N1CCOCC1`, the inhibition is reported as 1.56% (inactive). With `O=C(Nc1c(F)c(F)c(F)c(F)c1F)C1CCCCC1` the inhibition was -1.91% (inactive). For `O=S1(=O)CCC(N=Cc2cc(Br)ccc2O)C1` (stereo not given), the inhibition was -0.36% (inactive). With `Cc1ccccc1NC(=O)Cn1nc(-c2ccccc2)nc1-c1ccccc1` the inhibition was 1.21% (inactive). With `CCN1CCN(c2cc(C)c3cc(NC(=O)c4cnccn4)ccc3n2)CC1` the inhibition was -5.83% (inactive). For `CC1=Nc2ccccc2/C1=C/c1c(N)n2c(S(=O)(=O)C(C)C)nsc2nc1=O`, the inhibition was 6.27% (inactive). In the case of `Cc1cc2nc(-c3ccc(SCc4ccc(C#N)cc4)nc3)[nH]c2cc1C`, the inhibition is reported as 0.22% (inactive). For `Cc1ccc2c(c1)cc(CN(Cc1cccs1)C(=O)c1ccco1)c1nnnn12`, the inhibition was -1.3% (inactive). For `Cc1ccc(/C=N\NC(=O)C2CC(=O)N(c3ccccc3)C2)o1` (stereo not given), the inhibition was 3.39% (inactive). `CCCc1cc(NCC2CCCO2)n2c(nc3ccccc32)c1C#N` (stereo not given) was tested, and the inhibition was 7.14% (inactive). With `O=C(O)c1ccc(COc2ccccc2/C=C2/NC(=O)N(c3cccc(Cl)c3)C2=O)cc1` the inhibition was -4.52% (inactive). In the case of `Cc1ccc(C2=CC(C)(c3ccc(C)cc3)Nc3nc(C(F)(F)F)nn32)cc1` (stereo not given), the inhibition is reported as -1.89% (inactive). With `O=C(O)CSc1nc2ccccc2s1` the inhibition was -6.75% (inactive) and -0.54% (inactive). In the case of `COc1ccccc1Nc1nc(N)nc(CSCCO)n1`, the inhibition is reported as 1.91% (inactive). With `CC/C(=N/NS(=O)(=O)c1ccc(Cl)cc1)c1ccc(O)cc1` the inhibition was 2.54% (inactive). With `Cc1cc(C)c(NC(=O)COC(=O)c2cccc3c2C(=O)c2ccccc2C3=O)c(C)c1` the inhibition was 3.23% (inactive). For `CCOC(=O)Cc1c(C)[nH]n(-c2ccccc2)c1=O`, the inhibition was 0.6% (inactive). In the case of `COc1ccc(-c2ccc(-c3noc(-c4cccc(OC)c4)n3)c(OC)n2)cc1`, the inhibition is reported as 14% (active). For `COc1ccc(CNC(=O)CCSCc2cccc(Cl)c2)cc1`, the inhibition was 3.22% (inactive). With `CCCCn1c(-c2csc(C(C)C)c2)n[nH]c1=S` the inhibition was -1.43% (inactive). In the case of `O=C(O)C[C@@H]1C(=O)O[C@@H]2C(COC(=O)c3cc(O)c(O)c(O)c3)O[C@@H](OC(=O)c3cc(O)c(O)c(O)c3)[C@@H](OC(=O)c3cc(O)c(O)c4c3[C@H]1[C@H](O)C(=O)O4)[C@H]2OC(=O)c1cc(O)c(O)c(O)c1` (stereo not given in full), the inhibition is reported as 67.3% (active). `CCN(CC)C(=O)c1ccc2c(c1)C1C(Cl)C(Sc3ccccc3[N+](=O)[O-])CC1C(C(=O)O)N2` (stereo not given) was tested, and the inhibition was -0.47% (inactive). For `CCn1c(Cl)c(C=O)s/c1=N\S(=O)(=O)c1ccccc1`, the inhibition was 5.14% (inactive). `COc1cc(OC)c(OC)cc1CN1CCC(O)CC1` was tested, and the inhibition was 0.1% (inactive). In the case of `CCCCC(=O)Nc1ccc(C(=O)Nc2ccc(S(=O)(=O)Nc3ccc(C)cc3)cc2)cc1`, the inhibition is reported as 3.43% (inactive). For `CCn1c(SCC(=O)N/N=C/C=C/c2ccco2)nc2ccccc21`, the inhibition was -1.16% (inactive). For `C/C(=N\NC(=O)c1cccc(C)c1)c1cccc(NC(=O)c2ccco2)c1`, the inhibition was 21.3% (active). In the case of `CCCC1=C(C(=O)OCC)C(c2ccco2)C(C#N)=C(N)O1` (stereo not given), the inhibition is reported as 0.05% (inactive). In the case of `O=C(O)COc1c(Cl)cc(/C=C2\NC(=O)NC2=O)cc1Br`, the inhibition is reported as 3.85% (inactive). In the case of `CC(C)CCNC(=O)CCCOc1cc(=O)n(C)c2ccccc12`, the inhibition is reported as 4.37% (inactive). For `CCOC(=O)Cc1csc(NC(=O)c2ccco2)n1`, the inhibition was 4.22% (inactive). For `COc1cccc(NC2=NC3(CCCCC3)N=C(N)N2)c1`, the inhibition was 0.3% (inactive). `Cc1cccc(NC(=O)C2CCCC2)c1` was tested, and the inhibition was 13.7% (active). In the case of `O=C(O)C1Nc2c(O)cc(Cl)c([N+](=O)[O-])c2C2C=CCC12` (stereo not given), the inhibition is reported as 65% (active). In the case of `Cc1cc(C)nc(Sc2ccc(/C=C(\C#N)C(N)=O)o2)n1`, the inhibition is reported as 3.14% (inactive). With `CCN(CC)CCN(Cc1cc2ccc(C)cc2[nH]c1=O)C(=O)NC1CCCCC1` the inhibition was 14.2% (active).
